Screening results (PubChem)
WRN inhibitor: WRN helicase (human) inhibition | Q14191 | WRN helicase unwinding, fluorescent forked duplex, kinetic | Potency, µM (series often up to 114 µM), without a hit: at the top dose activity change, negative = inhibition, hits mostly inhibitors | actives 0.46% (n = 360,000) | AID 651768; also: potency is read from the fitted curve at half-maximal effect; % is scaled to controls: 0 for no effect and ±100 for the full control effect; nearly all actives have a fitted effect of over 55% in size
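Primary qHTS, 1536-well format. 20 nM WRN + compound, 15 min RT; start with 100 nM forked fluorophore/quencher duplex, 2 mM ATP (final); kinetic read ex 525/em 598 nm.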
Pol kappa inh-1: blocks human DNA polymerase kappa activity; Q9UBT6; purified Pol kappa, fluorescent DNA synthesis assay, 10 min; Potency, µM (titrated, usually from 107 µM), without a hit: at the top dose activity, negative = inhibition, usual class: inhibitors; actives 0.53% (n = 400,000); AID 588579; also: potency is read from the fitted curve at half-maximal effect; % is scaled to controls: 0 for no effect and ±100 for the full control effect
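Enzyme at 10 nM met test compounds for 15 min at room temperature. Substrate addition (50 nM final) began the reaction, which was monitored by fluorescence at 0 and 10 min.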
POLB inh: blocks human DNA polymerase beta activity; P06746; Pol beta primer extension/strand displacement, fluorescence kinetic; Potency, µM (titrated, usually from 114 µM), inactives show at the top dose activity change, negative = inhibition, most hits filed as inhibitors; actives 1.3% (n = 340,000); also: potency is read from the fitted curve at half-maximal effect; % is scaled to controls: 0 for no effect and ±100 for the full control effect
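Pol beta (10 nM) and compounds were preincubated 15 min at room temperature, then 50 nM substrate (final) started primer extension/strand displacement. Reads were taken at 0 and 10 min; concentration-response data were fitted to a four-parameter Hill equation.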
PI5P4Ka inh: blocks human PI5P4K alpha kinase activity; AID 652105; PI5P4Kalpha enzyme, ADP-Glo luminescence, 60 min; stronger effect = lower value; actives 1.2% (n = 330,000); max response, %; active = max response of -50% or lower; inconclusive = between -30% and -50%; inactive = -30% or higher; also: value at the top dose of about 77 µM; % is scaled to controls: 0 for no effect and ±100 for the full control effect
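Human PI5P4Kalpha with substrate in 0.038 M HEPES pH 7.4, 0.28 mM EGTA, 0.1% CHAPS, 5% DMSO; reaction started with 5 microM ATP (final), 60 min at room temperature. ADP formed read by ADP-Glo luminescence.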
POLI inh: DNA polymerase iota (human) inhibition; Q9UNA4; Pol iota fluorescent replication assay, 10 min; Potency, µM (highest dose often 115 µM), for the others: at the highest dose activity, negative = inhibition, usual class: inhibitors; actives 1% (n = 390,000); AID 588590; also: potency is read from the fitted curve at half-maximal effect
Target sequence (Q9UNA4 whole entry, looked up): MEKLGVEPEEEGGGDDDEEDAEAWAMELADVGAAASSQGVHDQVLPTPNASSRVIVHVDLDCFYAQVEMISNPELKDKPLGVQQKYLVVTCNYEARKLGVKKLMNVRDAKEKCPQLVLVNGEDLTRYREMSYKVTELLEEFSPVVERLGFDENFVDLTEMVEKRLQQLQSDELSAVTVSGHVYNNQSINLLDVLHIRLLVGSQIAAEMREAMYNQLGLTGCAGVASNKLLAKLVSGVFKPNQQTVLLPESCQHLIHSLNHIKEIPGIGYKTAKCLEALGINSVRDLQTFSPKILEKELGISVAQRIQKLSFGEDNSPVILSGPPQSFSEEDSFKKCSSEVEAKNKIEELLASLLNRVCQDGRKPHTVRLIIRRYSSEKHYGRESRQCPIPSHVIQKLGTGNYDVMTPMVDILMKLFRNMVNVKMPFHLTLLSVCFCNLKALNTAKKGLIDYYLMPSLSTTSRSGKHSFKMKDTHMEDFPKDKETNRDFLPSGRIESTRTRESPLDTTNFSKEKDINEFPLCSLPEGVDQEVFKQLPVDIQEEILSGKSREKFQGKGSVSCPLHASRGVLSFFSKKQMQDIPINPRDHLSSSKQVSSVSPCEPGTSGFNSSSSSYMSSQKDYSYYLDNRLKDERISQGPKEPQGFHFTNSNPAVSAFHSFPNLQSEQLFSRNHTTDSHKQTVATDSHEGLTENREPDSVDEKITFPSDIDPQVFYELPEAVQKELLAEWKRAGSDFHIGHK
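Fluorescent replication assay read twice, at 0 min and 10 min after adding 50 nM (final) substrate. Enzyme (10 nM) and compounds were first incubated 15 min at room temperature; enzyme-free buffer wells were negative controls.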
Pol eta inh-1: blocks human DNA polymerase eta activity; Q9Y253; recombinant Pol eta, fluorescent DNA replication assay; Potency, µM (highest dose often 114 µM), for the others: at the highest dose activity change, negative = inhibition, hits mostly inhibitors; actives 1.2% (n = 390,000); AID 588591; also: potency is read from the fitted curve at half-maximal effect; % is scaled to controls: 0 for no effect and ±100 for the full control effect
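Pol eta (10 nM) was preincubated with compounds for 15 min at room temperature, after which fluorescent replication substrate (50 nM final) was added to start the reaction. Fluorescence was read kinetically at 0 and 10 min.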
TbPGK inh: blocks T. brucei phosphoglycerate kinase. shares compounds with Pol kappa inh-1. TbPGK coupled GAPDH assay, Kinase-Glo luminescence. Potency, µM (highest dose often 57.5 µM), for inactives: top-dose activity change, negative = inhibition, most hits filed as inhibitors. actives 79% (n = 500); also: potency is read from the fitted curve at half-maximal effect; % is scaled to controls: 0 for no effect and ±100 for the full control effect; nearly all actives have a fitted effect of over 65% in size
Pol iota confirm: Inhibitors of human DNA polymerase iota, confirmation. shares compounds with Pol kappa inh-1. Pol iota primer extension, TAMRA/BHQ fluorescence. Potency, µM, most hits filed as inhibitors. actives 77% (n = 1,500). AID 720496; also: potency is read from the fitted curve at half-maximal effect
GALK confirm: confirmation of human galactokinase (GALK) inhibitors; Potency, µM (highest dose often 115 µM), without a hit: at the highest dose activity, negative = inhibition, hits mostly inhibitors; purified GALK, Kinase-Glo ATP depletion luminescence; actives 70% (n = 150); shares compounds with Pol eta inh-1
GALK redox cs: counter-screen for GALK inhibitors: redox cycling H2O2 generation; Potency, µM (doses to about 115 µM), for the others: top-dose activity change, negative = H2O2 signal, actives largely listed as inhibitors; AID 2035; shares compounds with Pol eta inh-1; Phenol red-HRP H2O2 redox cycling, absorbance 600 nm; actives 40% (n = 150)
HEK293 viability: reduces HEK-293 cell viability in GALK counter-screen; shares compounds with Pol eta inh-1; HEK-293 viability, ATP luminescence (CellTiter-Glo), 24/48 h; Potency, µM (highest dose often 46.1 µM), for inactives: top-dose activity change, negative = cytotoxicity, most hits filed as inhibitors; actives 10% (n = 170); AID 2547; also: potency is read from the fitted curve at half-maximal effect; % is scaled to controls: 0 for no effect and ±100 for the full control effect
Pol kappa inh-2: confirmation of human DNA polymerase kappa inhibitors | shares compounds with Pol eta inh-1 | purified Pol-kappa, fluorescent strand-displacement substrate | Potency, µM, usual class: inhibitors | actives 76% (n = 920); also: potency is read from the fitted curve at half-maximal effect
Pol eta inh-2: confirmation of human DNA polymerase eta inhibitors; shares compounds with Pol eta inh-1; Pol eta primer extension, TAMRA/BHQ fluorescence, 10 min; Potency, µM, most hits filed as inhibitors; actives 64% (n = 2,600); AID 720502; also: potency is read from the fitted curve at half-maximal effect
An asterisk follows results filed as active; ? = inconclusive; · = no result shown; [ ] = another dose, or the depositor's remark. Most compounds without a hit are left out; they make up all but 2.8% or so of the library. Unless noted, calls follow the shape of the dose curve; as a rule, active = well fitted curve in the direction sought with a large enough effect; inconclusive = small, poorly fitted or top-dose-only effect, or another doubt; inactive = no such curve, though single readings can be large; an effect the other way counts as inactive or inconclusive.

SMILES | WRN inhibitor | Pol kappa inh-1 | POLB inh | PI5P4Ka inh | POLI inh | Pol eta inh-1 | Pol iota confirm | Pol kappa inh-2 | Pol eta inh-2 | others
CC(=O)N1CCc2c(sc3c2c(=O)n(CCc2ccccc2)c(=O)n3Cc2ccc(F)cc2)C1 | · | -7% | 3% | · | -2% | -18% | · | · | ·
COCCn1c(=S)[nH]c2cc(C(=O)N(CCO)Cc3ccccc3)ccc2c1=O | 4% | -4% | 17% | -4 | 12% | -22% | · | · | ·
O=C(COC(=O)c1ccc([N+](=O)[O-])o1)NC1CCS(=O)(=O)C1 (stereo not drawn) | -19%[57.1 µM] | -16% | 0% | 0 | 63µM* | 45µM* | ? | · | ?
Cc1nc2c(c(=O)n1CCC1=CCCCC1)c1nc3ccccc3nc1n2/N=C/c1ccco1 | ? | ? | 10µM* | ? | ? | ? | 67* | · | 76*
CCOc1ccc(-n2c(=O)c3c(C)c(C)sc3n(CC(=O)Nc3ccc(CC)cc3)c2=O)cc1 | · | 1% | 35% | · | -24% | -13% | · | · | ·
CC(C)=CCC1=C(OCC(=O)O)C(=O)c2ccccc2C1=O | -20%[11.6 µM] | -2% | ? | -9 | ? | 22µM* | 38* | · | 27* | GALK confirm=38µM*;GALK redox cs=12µM*;HEK293 viability=-28%
O=C(N/N=C/c1cn(Cc2ccccc2)c2ccccc12)c1cc(O)cc(O)c1 | -19%[11.6 µM] | ? | 32µM* | ? | ? | 45µM* | 34* | 19* | 30*
Cc1ccc(S(=O)(=O)N2CCCCC2)cc1C(=O)NCCCN1CCOCC1 | -23% | 2% | 92% | 7 | 6% | -14% | · | · | ·
O=C(O)CCN1C(=O)/C(=C/c2cn(-c3ccccc3)nc2-c2cccs2)SC1=S | -22%[11.6 µM] | 89µM* | -16% | -3 | 32µM* | 35µM* | 19* | · | 43*
O=C(COc1ccc(F)cc1)NCC(c1ccc(Cl)cc1)N1CCCCC1 (stereo not drawn) | · | -15% | 12% | · | 11% | -25% | · | · | ·
O=C(O)CCCCCN1C(=O)/C(=C\c2cn(-c3ccccc3)nc2-c2cccs2)SC1=S | -16%[11.6 µM] | ? | -68% | 0 | ? | 45µM* | 34* | · | ?
Cc1cc(NC(=O)COC(=O)[C@H](Cc2ccccc2)NC(=O)c2ccco2)no1 | 3% | 1% | · | -1 | 31% | -21% | · | · | ·
COC(=O)NNC(=O)COc1ccc(Br)c(C)c1 | 1% | -24% | -5% | · | 24% | -18% | · | · | ·
CCOC(=O)N1CCN(C(=O)COC(=O)c2ccc(S(=O)(=O)N(CC)CC)cc2)CC1 | 3% | -13% | · | -3 | 9% | -16% | · | · | ·
O=S(=O)(c1ccccc1)N1CCN(S(=O)(=O)c2ccccc2)CC1 | · | -35% | · | · | -40% | · | · | · | ·
Cc1c(C(=O)O)cccc1-n1c(C)cc(C=O)c1C | -15% | ? | 16µM* | -3 | 25µM* | 6.3µM* | 30* | · | 19*
O=C(CSc1nc(-c2ccccc2)nc2c1Cc1ccccc1O2)Nc1ccc(C(=O)O)cc1 | ? | 10µM* | 2µM* | -63* | ? | 7.9µM* | 9.5* | 42* | ?
O=C1c2ccccc2S(=O)(=O)c2cc(N3CCN(C(=O)c4ccccc4)CC3)ccc21 | -6% | -7% | · | 2 | 5% | -14% | · | · | ·
Cn1nc(-c2ccc(Cl)cc2)nc2c(=O)n(C)c(=O)nc1-2 | · | -11% | ? | · | -89% | · | 1.2* | · | 1.1* | GALK confirm=1.2µM*;GALK redox cs=1.1µM*;HEK293 viability=14µM*
Cc1cc(N/N=C/c2ccc(O)cc2)nc(NS(=O)(=O)c2ccccc2)n1 | -28%[57.1 µM] | ? | 18µM* | -55* | ? | 20µM* | · | · | ? | TbPGK inh=5.2µM*
CCOc1ccc(C(=O)O/N=C(\N)c2ccccn2)cc1 | -6% | -6% | 10% | -79* | 46% | -24% | · | · | · | TbPGK inh=9.2µM*
COc1cc(/C=N\NC(=O)c2ccc(=O)[nH]n2)cc(OC)c1OC | -1% | 50µM* | 13µM* | 1 | 16µM* | ? | 30* | · | 48*
CCOc1cc(/C=N/N=C2/NC(=O)C(CC(=O)O)S2)ccc1OCc1ccc(Cl)cc1Cl (stereo not drawn) | ? | ? | 22µM* | -63* | ? | 32µM* | 75* | 75* | 76*
CCn1c(SCC(=O)Nc2cccc(NC(C)=O)c2)nnc1-c1ccco1 | -6% | -22% | 16% | -11 | 167% | -9% | · | · | ·
O=C(O)Cc1c[nH]c2cccc(O)c12 | ? | 22µM* | 18µM* | ? | ? | 8.9µM* | 19* | · | 7.6*
Cc1ccc(NC(=O)CSc2cn[nH]n2)cc1 | 22% | 3% | -3% | 6 | 11% | -5% | · | · | ·
O=[N+]([O-])c1ccc(C=NNC(=S)NN=Cc2ccc([N+](=O)[O-])cc2)cc1 | 56µM* | 25µM* | · | ? | 14µM* | ? | 19* | 17* | 43*
Cc1nc(SCC(=O)NCc2ccco2)c2c3c(sc2n1)CCCC3 | -12% | -22% | 6% | -15 | 3% | ? | · | · | ·
O=C(Nc1cccc(Oc2ccc(C(=O)O)c(C(=O)O)c2)c1)c1ccc(-c2ccccc2)cc1 | ? | 89µM* | ? | ? | ? | 22µM* | 84* | · | ? | TbPGK inh=15µM*;GALK confirm=24µM*;GALK redox cs=4%;HEK293 viability=12%
COc1ccc(S(=O)(=O)NCc2ccc3c(c2)CCN3C(=O)c2ccc(C)cc2)cc1Cl | · | -2%[60.1 µM] | 1% | · | 16% | -18% | · | · | ·
